COUP-TFII inh: inhibitors of human COUP-TFII (NR2F2) | P24468 | HEK293T NGFI-A luciferase reporter, luminescence | inhibition, % at 8.6 µM | 370,000 compounds, 0.7% hits;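 active means inhibition above a per-plate cutoff, mean inhibition of test wells between control levels plus 3 SD, cut at about 38% in these data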;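 further: cells cotransfected with COUP-TFII expression vector driving the NGFI-A reporter; 0% = median of COUP-TF2 test wells and 100% = reporter-only cells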
LRH-1 inv ag: suppresses constitutive activity of human LRH-1. O00482. inhibition, % at 3.6 µM. AID 602396. 360,000 compounds, 0.13% hits. HEK293T StAR-luciferase reporter, LRH-1 transfected, 24 h;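 active means inhibition above the mean inhibition of all tested compounds plus 3 SD, cut at about 73% in these data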;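 further: 0% = DMSO wells and 100% = reporter-only cells lacking LRH-1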
Target sequence (O00482 whole entry, looked up): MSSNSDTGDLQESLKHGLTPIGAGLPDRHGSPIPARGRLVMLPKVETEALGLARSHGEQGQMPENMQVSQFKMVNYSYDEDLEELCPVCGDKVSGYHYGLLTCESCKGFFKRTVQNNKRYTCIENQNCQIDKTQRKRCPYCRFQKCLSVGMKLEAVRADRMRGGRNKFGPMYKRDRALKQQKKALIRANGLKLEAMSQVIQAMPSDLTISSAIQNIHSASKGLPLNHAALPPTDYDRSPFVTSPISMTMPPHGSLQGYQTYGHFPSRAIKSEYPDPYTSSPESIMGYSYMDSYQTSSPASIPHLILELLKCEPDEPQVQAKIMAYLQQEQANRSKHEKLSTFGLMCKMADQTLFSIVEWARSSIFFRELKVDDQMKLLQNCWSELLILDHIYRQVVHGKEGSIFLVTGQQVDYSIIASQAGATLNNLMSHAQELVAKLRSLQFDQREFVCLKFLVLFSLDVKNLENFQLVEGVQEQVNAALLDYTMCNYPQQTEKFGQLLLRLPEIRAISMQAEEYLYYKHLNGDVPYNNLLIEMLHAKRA
NCOA1 inh: inhibitors of human steroid receptor coactivator 1 (SRC1) | Q15788 | HEK293 GAL4-SRC1 luciferase reporter, luminescence | inhibition, % at 3.6 µM | 360,000 compounds, 0.12% hits | AID 588354;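 active means inhibition above the campaign mean plus 3 SD, with each screening campaign given its own cutoff, cut at about 60% in these data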;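 further: 0% = DMSO treated cells and 100% = gossypol at 36 µM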
SRC3 inh: inhibits human SRC3 coactivator | HEK293 GAL4-SRC3 luciferase reporter, luminescence | inhibition, % at 3.6 µM | 360,000 compounds, 0.17% hits | AID 588352;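 active means inhibition above a per-campaign cutoff, the mean of all compounds plus 3 SD, cut at about 60% in these data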;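 further: 0% = DMSO-treated cells and 100% = gossypol-treated cells at 36 µM; higher means less SRC3-driven luciferase light from the GAL4 reporter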
NCOA2 inhibitor: human SRC2 (NCOA2) inhibition; Q15596; HEK293 GAL4-SRC2 luciferase reporter, luminescence; inhibition, % at 9 µM; 370,000 compounds, 0.17% hits;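 active means inhibition above the mean inhibition of all tested compounds plus 3 SD, set per campaign, cut at about 52% in these data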;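 further: 0% = DMSO treated cells and 100% = cells given Gossypol at 36 µM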
Gal4-VP16 ctr: inhibits VP16 reporter, flagging COUP-TFII antagonist hits | AID 687007 | inhibition, % at 8.5 µM | HEK293 Gal4-VP16 luciferase reporter, luminescence | shares compounds with COUP-TFII inh | 2,500 compounds, 25% hits; in the data active means inhibition above about 13%
NR2F2 inh conf: confirmation of human COUP-TFII (NR2F2) inhibitors; shares compounds with COUP-TFII inh; HEK293 NGFI-A luciferase reporter, luminescence; inhibition, % at 8.5 µM; 2,500 compounds, 45% hits; AID 687008;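 active means mean inhibition over three repeats above a set limit taken from the earlier primary screen, cut at about 38% in these data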;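 further: 100% = cells given the luciferase reporter alone without the COUP-TF2 vector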
Numbers without * were called inactive; . = not tested or not shown. Rows were chosen to be rich in hits. Some 0.84% of all compounds tested hit in one or more screens of this group.

SMILES | COUP-TFII inh | LRH-1 inv ag | NCOA1 inh | SRC3 inh | NCOA2 inhibitor | Gal4-VP16 ctr | NR2F2 inh conf
CCN=C1NC(CCc2ccccc2)C(C(=O)OC)=C(C)N1Cc1ccc(C(F)(F)F)cc1 (centres undefined) | -5 | . | . | . | -16 | . | .
O=C(Nc1ccc(Cl)cc1)c1ccc(CN2CCc3ccccc3C2)cc1 | 41* | 10 | -21 | -23 | -16 | -109 | 12
COc1ccc(C2SCC(=O)N2CCc2ccc(OC)c(OC)c2)cc1 (centres undefined) | 43* | 26 | 11 | 27 | 19 | -3 | 19
COC(=O)CC#C[C@@H](C)[C@H](NS(=O)(=O)c1ccc(C)cc1)C(C)(C)C | -3 | . | . | . | -16 | . | .
CC(=O)c1cn(CC(=O)Nc2ccccc2C)c2ccccc12 | 38* | 40 | -5 | 7 | 29 | -5 | 25
COc1ccc(CC2(CO)CCN(CC3=Cc4cc(Cl)ccc4OC3)CC2)cc1 | 64* | 20 | -12 | 11 | 18 | -8 | 45*
CN(c1cccnc1)c1ccc(NC(=O)CCc2c[nH]c3ccccc23)cc1Br | -4 | . | . | . | 14 | . | .
Cc1ccc(OCCN2CCN(C(=O)CCC(=O)Nc3nnc(CC(C)C)s3)CC2)cc1 | 56* | 25 | 32 | 24 | 8 | 4 | 33
Cc1cc(Br)c(OCc2ccc(C(=O)N/N=C/c3ccc[nH]3)cc2)c(Br)c1 | 68* | 91* | -10 | 76* | -41 | 29* | 78*
Cc1cc(C)c(S(=O)(=O)NCCc2ccncc2)c(C)c1 | 9 | -7 | 18 | -27 | -16 | . | .
C=CCn1c(C)c(/C=C/c2cc[n+](C)cc2)c2ccccc21 | 56* | 31 | 1 | 23 | 11 | 7 | 34
COc1ccc(-c2[nH]c3ccccc3c2SCCNC(=O)c2ccccc2)cc1 | 15 | -17 | -17 | -17 | 7 | . | .
CCN(CC)S(=O)(=O)c1cc(NC(=O)CCCOc2ccc(C(C)=O)cc2)ccc1C | 42* | 42 | -1 | 20 | 9 | -3 | 18
CC(C)c1ccc(/C=C(\c2nc3ccccc3[nH]2)S(=O)(=O)c2ccccc2)cc1 | 40* | 57 | 28 | 73* | 53* | 31* | 27
O=C(NCCc1cccc(F)c1)c1cc2ccccn2n1 | -26 | . | . | . | -55 | . | .
COc1ccc(-c2noc(CCC(=O)Nc3cccnc3)n2)cc1 | 1 | -8 | -16 | -33 | 8 | . | .
Cc1ccc(S(=O)(=O)N2CCC(=O)N(CCOCc3ccccc3)CC2)cc1 | -3 | 20 | -9 | -5 | 2 | . | .
Cc1sc(NC(=O)CN2CCOCC2)nc1-c1ccc2c(c1)CCN2S(=O)(=O)c1ccccc1 | 65* | 18 | 19 | 19 | -6 | 9 | 56*
C[C@]12Cc3ccccc3C1CC1=N[C@@H](c3ccc(C(F)(F)F)cc3)O[C@@]13C[C@@H]2C(=O)N3C1CCN(Cc2ccccc2)CC1 (some centres undefined) | 32 | . | . | . | -14 | . | .
C=CCN=C1NN=C(c2cc(C)n(CCOC)c2C)CS1 | 86* | -7 | 13 | 28 | 70* | 75* | 96*
COc1ccc(NC(=O)Cn2cc(C(C)=O)c3ccccc32)cc1 | 48* | 31 | 19 | 23 | 23 | -1 | 21
CCN(CC)c1ccc(C(=C2C=CC(=[N+](CC)CC)C=C2)c2ccc(N(CC)CC)cc2)cc1 | 83* | 96* | 67* | 79* | 16 | 57* | 80*
COC(=O)c1cc2c(c3c4cc(OC)ccc4n(S(=O)(=O)c4ccc(OC)cc4)c13)C(=O)N(C1CCCCC1)C2 | 3 | . | . | . | 5 | . | .
CN(CC1CCCO1)S(=O)(=O)c1ccc(C(=O)Nc2nc3cc4c(cc3s2)OCO4)cc1 (centres undefined) | 39* | -2 | 41 | 37 | 18 | 0 | 78*
COc1cccc(-c2nc(-c3ccccc3)no2)c1 | -64 | -84 | -117 | -132 | -59 | . | .
SMILES | COUP-TFII inh | LRH-1 inv ag | NCOA1 inh | SRC3 inh | NCOA2 inhibitor | Gal4-VP16 ctr | NR2F2 inh conf
CC(C)(C)c1ccc(C#C[C@@H]2C=C[C@@H](O)[C@@H](COC(=O)Nc3ccccc3)O2)cc1 | -3 | . | . | . | 4 | . | .
Cc1ccc(NC(=O)c2ccc(OCC3CCCO3)cc2)cc1 (centres undefined) | -14 | -136 | -144 | -60 | -28 | . | .
COC(=O)[C@]12C[C@H](CC(=O)NCc3ccc(OC)c(OC)c3)C(=O)N(CCC3=CCCCC3)C1=C[C@H](COCc1ccccc1)O[C@@H]2C | 21 | . | . | . | -5 | . | .
O=C(Nc1cccc(O)c1)c1cc(-c2ccc3c(c2)OCO3)on1 | 43* | -51 | -21 | -18 | 19 | -2 | 16
O=C1Nc2cc(C(=O)N3CCOCC3)ccc2S/C1=C/c1ccccc1F | 2 | 0 | 20 | 7 | 4 | . | .
CCOc1cc(/C=C2\COc3ccccc3C2=O)cc(Br)c1OCC(=O)N(C)C | 38* | 25 | 35 | 42 | 57* | 4 | 28
O=C(CCN1C(=O)/C(=C/c2ccccc2)SC1=S)Nc1ccccn1 | -1 | -3 | 12 | -12 | -15 | . | .
C=CCn1c(O)c(N=NC(=S)Nc2ccccc2F)c2cc(S(=O)(=O)N3CCOCC3)ccc21 | 49* | -2 | 7 | 17 | 14 | -2 | 28
COc1ccc(-c2nnc(SCC(=O)Nc3ccc(S(=O)(=O)Nc4nccs4)cc3)n2-c2ccc(OC)cc2)cc1 | -8 | . | . | . | 2 | . | .
COc1ccc(C2CCC3(CCC(=O)N3CCOC(=O)NCc3ccc(Cl)cc3)CC2)cc1 (centres undefined) | 40* | . | . | . | 23 | 2 | 16
CN1CCN(c2ccc(NC(=O)N3CCc4ccccc43)cc2)CC1 | 62* | 35 | 57 | 53 | 37 | -11 | 63*
S=C(Nc1ccccc1)Nc1ccccn1 | 1 | -8 | -11 | -32 | -15 | . | .
Cc1cc(C(=O)COc2cccnc2[N+](=O)[O-])c(C)n1-c1ccccc1F | 48* | 4 | 22 | 23 | 51 | -100 | -42
S=C(NCCCN1CCOCC1)N1CCN(c2nc(-c3ccc(Cl)cc3)cs2)CC1 | 58* | 16 | 16 | 22 | 25 | -2 | 28
Cc1nn(C(C)(C)C)c(C)c1/C=N/OC(=O)Nc1ccc(Cl)cc1 | 99* | 94* | 93* | 93* | 91* | 94* | 107*
N#C/C(=C\Nc1ccccc1SC(F)(F)F)c1nc(-c2ccc(Cl)cc2)cs1 | -10 | 4 | 10 | 15 | -30 | . | .
COc1ccc(C(=O)Nc2nc3ccccc3[nH]2)cc1 | 30 | -70 | -7 | -18 | 40 | . | .
COc1cc(C)c(Br)cc1S(=O)(=O)NCc1ccncc1 | 57* | 43 | 19 | 33 | 17 | 0 | 31
CCCCCCCCN1C(=O)[C@@H](CC(=O)NCCCN2CCCC2=O)C[C@@]2(C(=O)OC)C1=C[C@H](C1CCCC1)O[C@@H]2C | 2 | . | . | . | -30 | . | .
Cn1cc(CCOCc2ccc(Br)cc2)c2ccccc21 | -1 | . | . | . | -12 | . | .
